Compound activity as filed in PubChem.
D1 ag: Allosteric Agonists of the Human D1 Dopamine Receptor: qHTS; AID 504660, 2011; actives 1% (n = 360,000); activation, % at 2 µM; HEK293 T-REx D1 cells, calcium flux, agonist mode; D(1A) dopamine receptor (Homo sapiens), P21728; in the data active = activation above about 30%; note: 0% is about no effect
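Inducible HEK293 T-REx D1 cells, force-coupled to calcium signalling, were plated at 4000 cells/well with tetracycline and held overnight at 30 C. After no-wash calcium dye loading, compound-evoked calcium rise over 180 s flagged agonists.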
D1 antag: Antagonist of Human D 1 Dopamine Receptor: qHTS; HEK293 TREx D1 cells, calcium flux, dopamine EC80; active compounds read low; activity change, negative = inhibition, % at 10 µM; actives 3.2% (n = 360,000); in the data active = activity change below about -30%; note: % is set by controls: 0 for no effect and ±100 for the full control effect
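Using tetracycline-induced force-coupled D1 Hek293 cells and a calcium dye, signals were followed for 180 s after compound, then for 180 s after EC80 dopamine, to detect inhibitors.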
Eya2 inh: qHTS Assay for Inhibitors of the Phosphatase Activity of Eya2 | Protein phosphatase EYA2 (Homo sapiens), O00167 | recombinant Eya2, OMFP fluorescence dephosphorylation (OMFP is methylfluorescein phosphate) | Potency, µM (titrated, usually from 76.9 µM), for inactives: top-dose activity, negative = inhibition, usual class: inhibitors | actives 0.006% (n = 330,000) | AID 488837, 2010; note: potency is the fitted concentration of half-maximal effect; % is set by controls: 0 for no effect and ±100 for the full control effect
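Eya2 protein (added as 0.2 uM solution) was preincubated with compound for 10 min at ambient temperature in 50 mM HEPES pH 7.5, 50 mM NaCl, 5 uM MgCl2, 0.05% BSA, 1 mM DTT. OMFP (added at 50 uM) then reacted 10 min; fluorescence read at 485/525 nm.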
D1 potentiator: Potentiators of Human D1 Dopamine Receptor: qHTS. D(1A) dopamine receptor (Homo sapiens), P21728. HEK293 TREx D1 cells, calcium flux, dopamine EC20 potentiation. potentiation, % at 10 µM. actives 0.036% (n = 360,000). AID 504651, 2011; in the data active = potentiation above about 30%; note: 0% is about no effect
GALK inh: qHTS Assay for Inhibitors of Human Galactokinase (GALK); AID 1868, 2009; Potency, µM (series often up to 57.5 µM), for inactives: at the top dose activity change, negative = inhibition, hits mostly inhibitors; Purified GALK, Kinase-Glo residual ATP luminescence; actives 0.007% (n = 270,000); note: potency is the fitted concentration of half-maximal effect; % is set by controls: 0 for no effect and ±100 for the full control effect
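5 nM enzyme, 35 uM ATP, 100 uM galactose, 20 mM HEPES pH8.0, 5 mM MgCl2; 1 h RT; residual ATP by Kinase-Glo Plus luminescence, qHTS format.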
USP2a block: qHTS Assay for Inhibitors of Ubiquitin-specific Protease USP2a Using CHOP2 as the Reporter | USP2 core, Ub-CHOP2 coupled fluorogenic reporter, 485/531 | Potency, µM (titrated, usually from 38.3 µM), without a hit: at the highest dose activity change, negative = inhibition, usual class: inhibitors | actives 0.01% (n = 330,000) | AID 463254, 2010;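 note: potency is the fitted concentration of half-maximal effect; plate controls were DMSO wells for no effect and full inhibition by NEM control for full effect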
Target sequence (O75604 whole entry, looked up): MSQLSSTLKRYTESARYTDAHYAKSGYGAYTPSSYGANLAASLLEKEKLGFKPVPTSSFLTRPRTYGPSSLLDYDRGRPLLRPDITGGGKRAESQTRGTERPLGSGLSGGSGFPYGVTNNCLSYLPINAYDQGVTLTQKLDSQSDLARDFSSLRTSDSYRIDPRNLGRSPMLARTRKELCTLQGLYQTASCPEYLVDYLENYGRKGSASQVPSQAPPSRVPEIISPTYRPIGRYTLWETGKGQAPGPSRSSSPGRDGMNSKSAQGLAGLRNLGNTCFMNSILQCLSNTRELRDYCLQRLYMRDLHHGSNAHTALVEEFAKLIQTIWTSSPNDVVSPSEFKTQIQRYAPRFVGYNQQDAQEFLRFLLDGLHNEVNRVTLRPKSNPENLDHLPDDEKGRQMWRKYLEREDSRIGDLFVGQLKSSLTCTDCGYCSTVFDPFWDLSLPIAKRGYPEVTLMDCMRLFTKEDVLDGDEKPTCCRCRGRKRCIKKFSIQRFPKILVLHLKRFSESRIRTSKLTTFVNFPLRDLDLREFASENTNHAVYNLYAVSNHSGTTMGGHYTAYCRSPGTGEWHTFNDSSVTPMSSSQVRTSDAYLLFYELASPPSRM
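Deubiquitinase activity read as fluorescence (485/531 nm) after Ub-CHOP2 cleavage activates the enterokinase reporter on its substrate; USP2 core 10nM, Ub-CHOP2 and substrate 25nM each, 30min compound preincubation then 60min RT; data normalized to NEM, curves fitted.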
* marks the source's active call; other numbers are inactive results. Compounds with a hit are over-represented: about 3.9% of the library has one in this group of screens. Unless noted, calls come from the whole dose curve; as a rule, active = well fitted inhibition curve with a large enough effect; inconclusive = small, poorly fitted or top-dose-only effect, or effect the other way; inactive = flat fitted curve, though single readings scatter.

What do the screens show for `CCCCn1cnc2c(c(-c3ccccc3)c(-c3ccccc3)n2Cc2ccco2)c1=N`?
D1 ag: 47*; D1 antag: -3; Eya2 inh: -10%; D1 potentiator: -8; GALK inh: 2%; USP2a block: -1%

Results for O=C(c1cc2c(s1)-c1ccccc1OC2)N1CCc2ccccc2C1 ?
D1 ag: 1; D1 antag: -54*; Eya2 inh: -4%; D1 potentiator: -8; USP2a block: -3%

How did Cc1cccc(/C=N/N(CCO)C2=NS(=O)(=O)c3ccccc32)c1 do in these assays?
D1 ag: 2; D1 antag: -34*; Eya2 inh: 7%; D1 potentiator: -6; GALK inh: 0%; USP2a block: 1%

How did O=C(c1ccco1)N1CCN(S(=O)(=O)c2ccc3c(c2)CCN3C(=O)C2CC2)CC1 do in these assays?
D1 ag: -1; D1 antag: -47*; Eya2 inh: 17%; D1 potentiator: -2; GALK inh: 1%; USP2a block: -1%

What do the screens show for `Cc1cc(C)cc(OCCn2c(C3CC(=O)N(c4ccccc4Cl)C3)nc3ccccc32)c1` (configuration not stated)?
D1 ag: 7; D1 antag: 12; Eya2 inh: -24%; D1 potentiator: -1; USP2a block: -5%

How did COc1ccc(C(=O)Nc2nnc(CC(=O)N/N=C/c3ccc(O)cc3O)s2)cc1 do in these assays?
D1 ag: 46*; D1 antag: 15; Eya2 inh: 7%; D1 potentiator: -2; GALK inh: -1%; USP2a block: -29%

How did CN=c1scc(-c2ccccc2F)n1/N=C/c1ccc(O)c(O)c1O do in these assays?
D1 ag: 19; D1 antag: -41*; Eya2 inh: -5%; D1 potentiator: -10; GALK inh: 12%; USP2a block: 13µM*

How did CCC(=O)Nc1ccc(OCc2nnc3c4ccccc4c(C)nn23)cc1 do in these assays?
D1 ag: 3; D1 antag: -15; Eya2 inh: -2%; D1 potentiator: 5; GALK inh: 5%; USP2a block: 0%

Results for O=C(NCCc1ccc2c(c1)OCCO2)c1cccc(S(=O)(=O)N2CCCC2)c1 ?
D1 ag: 0; D1 antag: 6; Eya2 inh: -5%; D1 potentiator: -1; USP2a block: 4%

What do the screens show for `Cc1cc(NC(=O)CSCC(=O)Nc2ccccc2Oc2ccccc2)no1`?
D1 ag: 3; D1 antag: -37*; Eya2 inh: 3%; D1 potentiator: 2; USP2a block: -1%

What do the screens show for `COc1ccc(NC(=O)Cn2nc(-c3ccccc3)c3cnc4ccc(C)cc4c32)cc1`?
D1 ag: 1; D1 antag: -24; D1 potentiator: -1

How did CCOc1ccc(NC(=O)c2ccncc2)cc1 do in these assays?
D1 ag: 0; D1 antag: -1; Eya2 inh: -9%; D1 potentiator: 0; GALK inh: 1%; USP2a block: 0%

What do the screens show for `COc1ccc(NC(=O)c2cc([N+](=O)[O-])ccc2O)cc1`?
D1 ag: 26; D1 antag: -31*; Eya2 inh: -1%; D1 potentiator: -2; GALK inh: 16%; USP2a block: 4%

Results for NC(=NCCCCCCN=C(N)/N=C(\N)Nc1ccc(Cl)cc1)/N=C(\N)Nc1ccc(Cl)cc1 ?
D1 ag: 8; D1 antag: -82*; Eya2 inh: inconclusive; D1 potentiator: -6; USP2a block: inconclusive

Results for COc1ccc(NC(=O)CSc2nc3sc(C)cc3c(=O)n2C)cc1 ?
D1 ag: 5; D1 antag: -34*; Eya2 inh: -19%; D1 potentiator: -4; GALK inh: 2%; USP2a block: -2%

What do the screens show for `COc1ccc(CNC(=O)Cc2ccc(NC(=O)N3CCSc4ncccc43)cc2)cc1OC`?
D1 ag: 2; D1 antag: -2; D1 potentiator: -1

What do the screens show for `CCOc1ccc(-n2cc(-c3ccccc3)c3c(=S)nc[nH]c32)cc1`?
D1 ag: 5; D1 antag: -1; Eya2 inh: 6%; D1 potentiator: -3; GALK inh: -2%; USP2a block: -2%

What do the screens show for `CCOC(=O)c1sc(NC(=O)/C=C/c2cnn(CC)c2C)c(C(=O)OCC)c1C`?
D1 ag: 7; D1 antag: -60*; Eya2 inh: -43%; D1 potentiator: -4; GALK inh: -1%; USP2a block: 2%

What do the screens show for `CCN(c1ccccc1)S(=O)(=O)c1ccc2c(c1)CC(C)N2C(=O)C1CC1` (configuration not stated)?
D1 ag: 17; D1 antag: -32*; Eya2 inh: -2%; D1 potentiator: -3; GALK inh: 1%; USP2a block: 3%

Results for CCOc1ccc(C(=O)NCc2ccc3c(c2)CCN3C(=O)c2ccc(Cl)cc2)cc1 ?
D1 ag: -1; D1 antag: -3; D1 potentiator: -1

What do the screens show for `COC(=O)c1cc(CNC(=O)c2ccc(S(=O)(=O)N(C)c3ccccc3)cc2)ccc1OC`?
D1 ag: 1; D1 antag: -68*; Eya2 inh: 6%; D1 potentiator: -21; USP2a block: 1%

How did O=C(COC(=O)c1cc(=O)[nH]c2ccccc12)Nc1cccc(S(=O)(=O)N2CCOCC2)c1 do in these assays?
D1 ag: 4; D1 antag: -9; Eya2 inh: 6%; D1 potentiator: -12; GALK inh: -2%; USP2a block: 10%

How did CC(=O)N1CCc2c(sc3c2c(=O)n(CCc2ccccc2)c(=O)n3Cc2ccccc2C)C1 do in these assays?
D1 ag: -1; D1 antag: -13; D1 potentiator: -4

What do the screens show for `O=C(CCN1CCN(c2ccccc2F)CC1)c1ccc(Br)cc1`?
D1 ag: 2; D1 antag: -13; Eya2 inh: 20%; D1 potentiator: -17; GALK inh: 0%; USP2a block: -1%

How did Cc1cc(OCC(=O)Nc2cccnc2)c2c(C)c(C)c(=O)oc2c1 do in these assays?
D1 ag: 3; D1 antag: -37*; Eya2 inh: -1%; D1 potentiator: -20; GALK inh: -2%; USP2a block: -1%

How did COc1ccc(CCNc2oc(Cc3cccc4ccccc34)nc2C#N)cc1OC do in these assays?
D1 ag: 10; D1 antag: -13; Eya2 inh: -21%; D1 potentiator: -5; GALK inh: -1%; USP2a block: -3%

What do the screens show for `Cc1ccc2c(c1)[C@@H]1CN(C)CC[C@@H]1N2S(=O)(=O)c1ccc([N+](=O)[O-])cc1`?
D1 ag: 60*; D1 antag: -1; Eya2 inh: -19%; D1 potentiator: -1; GALK inh: -2%; USP2a block: 2%

Results for COc1ccc(Nc2cc(C)nc3ccc(OC)cc23)cc1 ?
D1 ag: 0; D1 antag: 1; Eya2 inh: -3%; D1 potentiator: -6; GALK inh: 3%; USP2a block: -4%
